Test results: ChEMBL document CHEMBL4513216, “Probing the Open Global Health Chemical Diversity Library for Multistage-Active Starting Points for Next-Generation Antimalarials” (ACS Infect Dis, 2020)
Out of some 69,000 compounds screened, about 8,600 (12%) showed an effect of 50% or more. The sample holds strong results, similar compounds and a random draw of the others, so the mix is not that of the screen.

System: Plasmodium berghei
Assay: Screen against P. berghei liver stage (PbLuc), transformed with Luciferase, at 10uM
Type: functional, HepG2
Settings: tested at 10 uM

| SMILES | INHIBITION [%] |
| --- | --- |
| Cc1nn(C)c2nc(N3CCN(Cc4nccn4C)CC3)sc12 | 37.6 |
| O=C(c1ccc(-c2cn[nH]c2)nc1)N1CCC(N2CCOCC2)CC1 | 10.1 |
| c1cc2c(cc1-n1nc(C3CC3)nc1-c1csnn1)OCCO2 | 27.2 |
| CCC(=O)N1CC[C@H]2[C@H](C[C@@H](Cn3cccn3)N2c2nccs2)C1 | 21.6 |
| Cc1nc[nH]c1-c1nccn1-c1ccc(C(N)=O)c(N2CCCC2)c1 | 50.5 |
| Clc1ccccc1C1(c2ccnc(-c3ccncc3)n2)CCNCC1 | 55.1 |
| CN(C(=O)C1CCC1)C1CCN(c2ccccc2Cl)C1=O (stereo not given) | 1.74 |
| O=C(N[C@@H]1CN(Cc2ccoc2)C[C@@H]2CCCO[C@@H]21)C1CCC1 | 72 |
| CCN(CC1CCOC1)C(=O)c1ccc(N(C)C)cc1F (stereo not given) | 13.8 |
| CCn1cc(S(=O)(=O)Nc2nc3c(s2)CCCC3)cn1 | -35.4 |
| COc1cc(OC)cc(-c2cc(CN)nc3ccnn23)c1 | -18.2 |
| O=C1CCC(=O)N1Cc1ccc(C(=O)N2CCCC2c2cccs2)cc1 (stereo not given) | -21.9 |
| O=C(c1ccc(O)nc1)N1CCc2ccc(O)cc2C1 | 11.7 |
| Cc1ccc(-c2nnc(C(C)N3CCc4cncnc4C3)o2)cc1 (stereo not given) | 22.1 |
| O=C1NCC[C@]12CN(Cc1nccs1)C[C@H]2c1ccccc1 | 45.8 |
| O=C(C1=CCCCC1)N1CCO[C@H]2[C@H](Oc3ccccn3)CC[C@@H]21 | 27.6 |
| CC1c2ncc(CN3CCN(C)CC3)n2CCN1Cc1ccc(F)cc1 (stereo not given) | 11.5 |
| CC(C)C(=O)N1CC[C@H]2N(C)CC[C@@]2(C(=O)N2CCOCC2)CC1 | 14.9 |
| CCCC(=O)N1CCC(c2nc(O)c3c(n2)CCN(C2CCCC2)C3)C1 (stereo not given) | 17.1 |
| CN1CCN(C(=O)c2ccc(=O)n(C)c2)c2ccccc21 | 50.4 |
| Cc1cc(NC(=O)CN2CCOC(CN(C)C)C2)n(C)n1 (stereo not given) | 4.35 |
| CN(Cc1nnc2n1CCC2)C(=O)Cc1ccc2c(c1)CCC2 | 19.2 |
| CO[C@H]1CN(S(=O)(=O)c2ccc(F)cc2)C[C@@]12CCCO2 | -23.4 |
| COc1ccc(-c2nc(CNC3CCc4nc(C)nn4C3)no2)cc1 (stereo not given) | 56.6 |

| SMILES | INHIBITION [%] |
| --- | --- |
| CC(C)c1noc(CCCC(=O)N2CCN(Cc3ccsc3)CC2)n1 | 21.5 |
| CC(C)CN1CCC2(COCc3cnc(-c4ccccc4)nc32)C1 (stereo not given) | 69.3 |
| Brc1ccc(CNCc2nnc3n2CCCCC3)s1 | 21.8 |
| CC(C)[C@@H]1CN(C(=O)CCn2ccccc2=O)C[C@H]1NS(C)(=O)=O | 8.53 |
| CN(C)CC1(O)CCCN(C(=O)CCc2nc3cccnc3n2C)C1 (stereo not given) | 8.64 |
| CCOc1ncccc1C(=O)N1CCCC(n2nc(C)cc2C)C1 (stereo not given) | 0.0996 |
| NC(=O)C(NC1CCN(Cc2ccc(F)cc2)CC1)c1ccccc1 (stereo not given) | -106 |
| CN(CC(=O)N1CCOC(CCc2ccccc2)C1)Cc1ccccn1 (stereo not given) | 54.2 |
| COc1cccc(OCC(=O)N2CCC3(CC2)[C@H](O)C[C@@H]3OC)c1 | -14.1 |
| O=C(c1ccncc1)N1CCc2ncnc(C3CC3)c2CC1 | 27.6 |
| CC1CCCCN1C(=O)CN1CCN(c2ccc3nncn3n2)CC1 (stereo not given) | 24 |
| CC(C)c1noc(CN2CCC(C3CCCCCN3S(C)(=O)=O)CC2)n1 (stereo not given) | 34 |
| CCc1cccc(N2CCC(NC(=O)C3CCCO3)CC2)c1 (stereo not given) | 48.2 |
| Fc1cccc(N2CCCC3(CN(Cc4ccccn4)CCO3)C2)c1 (stereo not given) | -9.42 |
| CC(=O)N1CCCN(CC(C)(O)c2cccc(C(F)(F)F)c2)CC1 (stereo not given) | 64.5 |
| CC(CN1CCOC1=O)NC(=O)c1cccc(Cl)c1Cl (stereo not given) | -28.9 |
| CN(C)c1ccc2c(c1)CN(C(=O)c1cnccn1)C2c1cnco1 (stereo not given) | 31.9 |
| CCCC(=O)N(C)c1cc(C#N)c2ccccc2n1 | -31.7 |
| Cc1cc(C)n(C2CCCN(C(=O)c3ccc(N(C)C)nn3)C2)n1 (stereo not given) | 13.2 |
| N#CCCN(Cc1ccco1)C(=O)c1ccc(OCC2CC2)cc1 | 69.5 |
| N#Cc1cccc(CN2C(=O)c3ccccc3CS2(=O)=O)c1 | -0.85 |
| CCc1nc(C2CCCN2Cc2cc(C)nc3ccccc23)no1 (stereo not given) | 60.75 |
| Cc1nn(C)c(C)c1C(C)NC(=O)Nc1cccnc1N1CCCC1 (stereo not given) | 11.6 |
| Cc1ccc(C(=O)NCCC(C)C)cc1NS(C)(=O)=O | 18.6 |

| SMILES | INHIBITION [%] |
| --- | --- |
| CCc1cnc(C)nc1NCCC(=O)N1CCC(C)CC1 | -21.1 |
| COc1cc(C)c(CN2CCC3(CC2)[C@H](O)C[C@@H]3OCCN)cc1C | 23.3 |
| O=C(NCc1ccccn1)c1cc2n(n1)CCNC2 | -54.5 |
| O=C(NC1CC1)N1CC[C@H]2[C@H]1CCN2c1nncs1 | -19.8 |
| COc1cccc2c1OCC(NCCc1cnn(-c3ccccc3)c1)C2 (stereo not given) | 77.6 |
| COCC(=O)N1CCC(c2nc3ccc(-c4ccccc4)cn3n2)CC1 | -28.2 |
| COCCn1cnc2ccc(NC(=O)c3c(C)noc3C)cc2c1=O | 35.7 |
| O=S(=O)(NC[C@H]1OC[C@@H](NCc2cccs2)[C@@H]1O)c1ccccc1 | 51 |
| CCOc1cc(CN(C)CCOC)ccc1OC(F)F | 43.5 |
| Cc1nc(C#N)c(N2CCC(c3nc(-c4ccc(F)cc4)no3)CC2)o1 | 34 |
| CS(=O)(=O)N1CCOCC2(CN(Cc3nccs3)CCO2)C1 (stereo not given) | 45.2 |
| COc1ccccc1COCC(O)CN(C)Cc1cccc(Cl)c1 (stereo not given) | 24.6 |
| O=C(O)CCc1nc2nccc(C(F)(F)F)n2n1 | -25.6 |
| CCn1cc(CN2CCCC(COc3ccc(F)cc3)C2)cn1 (stereo not given) | 74 |
| CC(C)(C)c1cc(NC(=O)CN2CCn3c(nnc3C3CC3)C2)on1 | -3.8 |
| O=C(CNCc1ccccc1Cn1cccn1)Nc1cnccn1 | 38.5 |
| CN(C)S(=O)(=O)N1C[C@@H]2CN(Cc3ccoc3)CCO[C@@H]2C1 | 23.6 |
| c1ccc(CN2CCc3c(COCc4ccncc4)cncc3C2)nc1 | 3.81 |
| CN(C)c1nc2c(c(=O)[nH]1)CCN(C(=O)c1c[nH]c(=O)c(Cl)c1)C2 | 51.1 |
| O=C(Nc1ccc(-c2ccccc2)cc1)N1C[C@@H]2CNC[C@]2(C(=O)O)C1 | 41.5 |
| CC(C(=O)NC1CCCCC1)N1CCc2[nH]nc(C(F)(F)F)c2C1 (stereo not given) | -41.7 |
| Cc1ccccc1NS(=O)(=O)c1ccc(C(=O)O)cc1F | 10.5 |
